HPGD block: qHTS Assay for Inhibitors of HPGD (15-Hydroxyprostaglandin Dehydrogenase). 150,000 compounds, 4.3% hits. 15-hydroxyprostaglandin dehydrogenase [NAD(+)] (Homo sapiens), P15428. purified HPGD, NADH fluorescence kinetic, PGE2 substrate. Potency, µM, for the others: at the highest dose activity change, negative = inhibition, usual class: inhibitors; active means well fitted inhibition curve with a large enough effect, not every such curve was filed as active; inconclusive means small, poorly fitted or top-dose-only effect, or another doubt; inactive means no such curve, though single readings can be large or run the other way; further: potency means the concentration at half of the fitted maximal effect
Target sequence (P15428 whole entry, looked up): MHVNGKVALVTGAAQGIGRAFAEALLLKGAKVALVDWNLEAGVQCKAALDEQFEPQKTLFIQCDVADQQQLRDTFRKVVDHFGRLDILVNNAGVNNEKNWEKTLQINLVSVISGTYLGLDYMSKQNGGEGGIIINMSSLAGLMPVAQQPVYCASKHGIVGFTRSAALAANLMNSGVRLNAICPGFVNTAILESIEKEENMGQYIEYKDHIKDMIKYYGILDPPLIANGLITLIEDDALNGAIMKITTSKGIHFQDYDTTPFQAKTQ
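NADH formation kinetics: reaction with 30 uM PGE2 and 1 mM NAD+ (final), 20 nM enzyme, Tris-HCl pH 8 with Tween 20, after 15 min compound preincubation at room temperature. Fluorescence change, last versus first of five reads.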
NPSR antag: qHTS Assay for Antagonists of the Neuropeptide S Receptor: cAMP Signal Transduction; CHO-NPSR cells, cAMP TR-FRET, antagonist mode; Potency, µM (top dose mostly 38.3 µM), for inactives: at the top dose activity change, negative = inhibition, usual class: inhibitors; 220,000 compounds, 1% hits; AID 1461, 2008; further: potency means the concentration at half of the fitted maximal effect; nearly all actives have a fitted effect of over 50% in size
IMPase Li cell: qHTS Assay for Identifying the Cell-Membrane Permeable IMPase Inhibitors: Potentiation with Lithium; CHO-M1 cells, IP1 TR-FRET (IP-One), carbachol + lithium; Potency, µM (highest dose often 59.4 µM), for inactives: at the highest dose activity, negative = IMPase inhibition, most hits filed as inhibitors; 210,000 compounds, 0.35% hits;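 further: IP1 builds up when IMPase is blocked and the TR-FRET signal falls; potency means the concentration at half of the fitted maximal effect; plate controls were basal vehicle for no effect and high inhibitor control for full effect; nearly all actives have a fitted effect of over 50% in size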
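Concentration–response in CHO-M1 cells, lithium-potentiated; 30 min at 37C. IP1 detected by competitive TR-FRET after 10 min lysis at RT. Hill-fitted AC50.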
ALOX12 inhib: qHTS Assay for Inhibitors of 12-hLO (12-human lipoxygenase); Polyunsaturated fatty acid lipoxygenase ALOX12 (Homo sapiens), P18054; purified 12-hLO, xylenol orange hydroperoxide absorbance; Potency, µM (highest dose often 57.1 µM), for inactives: top-dose activity change, negative = inhibition, hits mostly inhibitors; 150,000 compounds, 0.12% hits; further: potency means the concentration at half of the fitted maximal effect; nearly all actives have a fitted effect of over 55% in size
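150 nM 12hLO, 25 mM Hepes pH 7.0 + 0.01% Triton X-100; cpd preinc 15 min RT; 40 uM arachidonic acid, 30 min RT; Fe-XO 30 min; A573/A405 ratio as read-out.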
IMPase cell inh: qHTS Assay for Identifying the Cell-Membrane Permeable IMPase Inhibitors. Inositol monophosphatase 1 (Rattus norvegicus), P97697. CHO-M1 cells, IP1 accumulation, HTRF TR-FRET ratio. inhibition (IP1 accumulation), % at 46.1 µM. 120,000 tested, under 10 active. AID 901, 2007; active means well fitted curve in the direction sought with a large enough effect in the signal ratio, not every such curve was filed as active; inconclusive means small, poorly fitted or top-dose-only effect, or a change in a side signal; inactive means no such curve, though single readings can be large or run the other way; the % refers to the signal ratio;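 further: cells stimulated with carbachol in lithium chloride buffer; plate controls were DMSO basal wells for no effect and reference inhibitor wells for full effect; higher means more IMPase inhibition seen as more IP1 and lower FRET ratio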
Target sequence (P97697 whole entry, looked up): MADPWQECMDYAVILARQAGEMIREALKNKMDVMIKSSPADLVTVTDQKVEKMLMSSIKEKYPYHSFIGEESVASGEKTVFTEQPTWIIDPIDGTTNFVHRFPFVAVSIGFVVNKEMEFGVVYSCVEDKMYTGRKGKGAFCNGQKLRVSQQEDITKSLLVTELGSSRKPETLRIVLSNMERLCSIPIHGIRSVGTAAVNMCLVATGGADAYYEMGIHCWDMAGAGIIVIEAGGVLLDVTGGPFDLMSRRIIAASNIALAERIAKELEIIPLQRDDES
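In this qHTS, compounds (final up to 46 uM) act on CHO-M1 cells that are then activated through the M1 receptor with carbachol, in pH 7.4 buffer containing 50 mM LiCl, for 30 min. IP1 accumulation is quantified by the IP-One immunoassay.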
ALDH1A1 inh: qHTS Assay for Inhibitors of Aldehyde Dehydrogenase 1 (ALDH1A1). Purified ALDH1A1, NADH fluorescence, propionaldehyde substrate. Potency, µM (series often up to 75.3 µM), inactives show at the top dose activity, negative = inhibition, hits mostly inhibitors. Aldehyde dehydrogenase 1A1 (Homo sapiens), P00352. AID 1030, 2008. 220,000 compounds, 7.3% hits; active means well fitted inhibition curve with a large enough effect, not every such curve was filed as active; inconclusive means small, poorly fitted or top-dose-only effect, or another doubt; inactive means no such curve, though single readings can be large or run the other way;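 further: potency means the concentration at half of the fitted maximal effect; plate controls were no enzyme wells and a reference inhibitor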
The depositor's hits bear a star; u = inconclusive; x = no result given; [ ] = remark or other dose. Hits are enriched below; roughly 8.9% of the tested compounds scored in any of these assays. Unless noted, the call rests on the fitted dose curve; in most records, active means well fitted curve in the direction sought with a large enough effect; inconclusive means small, poorly fitted or top-dose-only effect, or another doubt; inactive means no such curve, though single readings can be large; an effect the other way counts as inactive or inconclusive. Unless noted, on the % scale 0 is the no-effect control and ±100 the full control effect.

SMILES | HPGD block | NPSR antag | IMPase Li cell | ALOX12 inhib | IMPase cell inh | ALDH1A1 inh
C(#Cc1ccccc1)C[N+]1(CC#Cc2ccccc2)CCCCC1 | x | 15% | 8% | x | x | -7%
COc1cccc(C(=O)Nc2nc(-c3ccncc3)cs2)c1 | x | 12% | -7% | x | x | 20µM*
N#C/C(=C\c1ccc(F)cc1)c1nc(-c2ccc(-c3ccccc3)cc2)cs1 | x | x | x | x | -10 | x
CCCCOC(=O)CCCN1C(=O)/C(=C2\SC(=S)N(CCCC(=O)OCCCC)C2=O)SC1=S | x | 13% | x | x | x | x
O=C(NCc1ccccc1)c1ccc(Oc2ccc(C(=O)NCc3ccccc3)cc2)cc1 | 13µM* | -22%[46.1 µM] | 17%[38.3 µM] | 2% | -3 | 0%
O=C(O)c1ccccc1-c1ccccc1C(=O)Nc1ccc2c(c1)Cc1cc(F)ccc1-2 | -15% | x | -3% | -4%[11.4 µM] | x | -4%[13.5 µM]
Cc1cc(Cl)ccc1N=c1ssnc1Cl | 4.5µM* | u | 4%[38.3 µM] | -23% | 3 | 1.3µM*
Cc1ccc(C(NC(=O)N2CCOCC2)C(Cl)Cl)cc1F (centres undefined) | 4% | 27% | -6% | 0% | 3 | 20µM*
CCc1ccc[n+](-c2[nH]c(=O)sc2/C=N/N=C(\N)[O-])c1 | x | -7% | x | x | x | x
Cc1ccc(C2CC2C(=O)NNC(=S)Nc2ccc(Cl)cc2)cc1 (centres undefined) | u | 11% | 5% | 17% | -2 | 8.9µM*
C/[N+]([O-])=C\CC(=O)c1ccc(-c2ccccc2)cc1 | x | -1% | -4% | x | x | 28µM*
COc1ccc(Cn2nnnc2C(c2cccs2)N2CCCCCC2)cc1 (centres undefined) | -16% | -29%[46.1 µM] | 25% | 2% | u | 13µM*
CCOc1ccc(C(=O)NC(=S)Nc2ccc(NC(=O)CC)cc2)cc1[N+](=O)[O-] | -20% | -6% | 3% | -18% | x | u
CCNc1ccc(C(=O)OCC(=O)NCCN2C(=O)CSC2=O)cc1[N+](=O)[O-] | x | 8% | 18% | x | x | 3.5µM*
O=c1c2c3c(sc2nc(NCCOCCO)n1Cc1ccco1)CCCCC3 | x | -30% | x | x | x | x
CCN(CC)c1ccc(/C=N/NC(=O)c2ccc3nc[nH]c3c2)cc1 | x | 53% | x | x | x | u
Cc1ccc(C2CCN(C(=O)Nc3ccccc3)C2)cc1 (centres undefined) | -20% | -11%[46.1 µM] | 12%[38.3 µM] | -5% | 2 | -7%
CC(OC(=O)c1ccc([N+](=O)[O-])s1)C(=O)Nc1ncc(Cl)cc1Cl (centres undefined) | -6% | -16% | -2% | -1% | 9 | 6.3µM*
COCC(=O)Nc1ccccc1C(=O)Nc1ccc(OC)cc1 | -8% | -16%[46.1 µM] | 32µM* | 0% | 4 | 1%
CCCCN1C(=O)C(NC(C)=O)c2cc(Br)ccc21 (centres undefined) | -10% | -12%[46.1 µM] | 49%[38.3 µM] | 1% | 13 | 0.18µM*
COc1ccc(OC)c(-c2cc(C(=O)NCc3cccs3)no2)c1 | u | u | 8% | -5% | 0 | u
c1ccc(SC(Sc2ccccc2)c2ccc3c(c2)OCO3)cc1 | -2% | x | 9% | 1%[11.4 µM] | x | 0%[13.5 µM]
CCOC(=O)C1=C(C)NC(=S)NC1c1ccc(C)s1 (centres undefined) | x | -2% | 15% | x | x | 2.5µM*
COc1c(O)ccc(/C=C(\C#N)c2nc3ccccc3[nH]2)c1[N+](=O)[O-] | 28µM* | 2% | -3% | 3% | x | -1%
O=C1/C(=C\c2ccco2)SC(=S)N1c1ccc(O)cc1 | -12% | -15% | -1% | u | x | u
SMILES | HPGD block | NPSR antag | IMPase Li cell | ALOX12 inhib | IMPase cell inh | ALDH1A1 inh
O=C1C=C(N2CCN(c3ccccn3)CC2)C(=O)c2c(O)ccc(O)c21 | -12% | x | 16% | -16%[11.4 µM] | x | -10%[13.5 µM]
COc1cccc(CNC(=O)Cn2cccc2)c1 | 14µM* | -9%[46.1 µM] | 5%[38.3 µM] | 8% | -3 | -1%
CCc1nc(SCc2cc(Cl)ccc2OC)n[nH]1 | 13µM* | -3%[46.1 µM] | 17%[38.3 µM] | -2% | 9 | -3%
O=C(Nc1cccnc1)c1ccc(N2CCCC2)c([N+](=O)[O-])c1 | x | -16% | 2% | x | x | 7.9µM*
COC(=O)c1sc(NC(=O)CSc2nncs2)c(C(=O)OC)c1C | 2.8µM* | -22%[46.1 µM] | -27%[38.3 µM] | -19% | 2 | u
COc1cc(C)ccc1OCCOc1cc(C)ccc1Cl | 2.2µM* | 10µM* | 16%[38.3 µM] | u | 17 | u
O=C(O)CCCCCN1C(=O)/C(=C\c2ccc(-c3ccc(Cl)cc3)o2)SC1=S | x | -10% | x | x | x | x
Cc1cccc(NC(=S)NNC(=O)Cc2ccccc2)c1 | -18% | 4%[46.1 µM] | 13% | -1% | 2 | 40µM*
COC(=O)CCSc1cc(NCCOC(C)=O)c([N+](=O)[O-])c2nonc12 | -23% | -10% | 1% | -1% | x | 14%
C[C@H]1COc2c(C3(N)CC3)c(F)cc3c(=O)c(C(=O)O)cn1c23 | x | 24% | x | x | x | x
CCN(CC)S(=O)(=O)c1ccc(N2CCOCC2)c(NC(=O)c2ccc3ccccc3c2)c1 | u | -28% | 14% | 4% | x | u
C=CCSc1nnc2c(n1)[nH]c1c(C)cccc12 | 16µM* | -6%[46.1 µM] | 1%[38.3 µM] | 4% | 9 | u
COc1ccccc1NC(=O)c1cc2c(s1)-c1ccccc1S(=O)(=O)C2 | x | -9% | x | x | x | x
NNC(=O)c1nnn(-c2nonc2N)c1-c1cccs1 | -6% | 4%[46.1 µM] | 4%[38.3 µM] | -10% | 4 | 11µM*
CCN(CC)c1ccc(NC(=O)CSc2nnc3nc(C)cc(C)n23)cc1 | 16µM* | u | 31%[38.3 µM] | 5% | 15 | u
COCc1ccc(C(=O)N2CCCC(C(=O)c3cccc(C(F)(F)F)c3)C2)o1 (centres undefined) | x | 10% | 5% | x | x | u
COc1ccc(C(=O)Cn2c(N3CCOCC3)nc3c2c(=O)n(C)c(=O)n3C)cc1 | -3% | 14%[46.1 µM] | -9%[38.3 µM] | -2% | 2 | 11%
O=C(O)c1cc(O)c2c(c1)C(=O)c1cc(O)cc(O)c1C2=O | 14µM* | 18% | 27% | -2% | x | 25µM*
C=CCOc1c(Br)cc(CNn2cn[nH]c2=S)cc1OC | x | -3% | 4% | x | x | 8%
